Screen size: about 360,000 compounds; about 3,900 (1.1%) were called active.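 Rule for the calls: active = mean replicate inhibition score of at least 50 and every replicate individually at or above 50; inconclusive = only one of the two criteria met; inactive = mean below 50 and not all replicates reaching 50.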 Only a selection was taken, and actives are over-represented in it overall.
assay: blockers of JRFL envelope-mediated fusion – HeLa-JRFL effector, CEM21 target cells, luciferase, primary screen (AID 651610); details: HeLa-JRFL Env/CEM21 cell fusion, stronger effect = higher value; at 16.7 µM unless noted;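 note: 0% = plate neutral controls and 100% = maraviroc near 300 nM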

| Compound | inhibition |
| --- | --- |
| Nc1ccn(CC(=O)N2CCN(c3ccccn3)CC2)c(=O)n1 | 15.1% [at 12.3 µM] (inactive) |
| C[C@H]1CN([C@@H](C)CO)S(=O)(=O)c2ccc(Br)cc2O[C@H]1CN(C)Cc1ccccn1 | 16.3% (inactive) |
| CC(=O)c1ccc(S(=O)(=O)N2CCC3(CC2)OCCO3)cc1 | -7.27% [at 12.3 µM] (inactive) |
| c1ccc2c(c1)OCC(CNc1ncnc3nc[nH]c13)O2 (stereo not drawn) | 72.9% [at 12.3 µM] (active) |
| CN(c1ccc2nc3ccccc3c(=O)n2n1)C1CCCCC1 | 68.2% [at 12.3 µM] (active) |
| C/C=C/c1ccccc1[C@@H]1[C@@H](C#N)N(c2nc(CC)cs2)[C@@H]1CO | -1.66% (inactive) |
| CN(C)C(=O)c1cccc(-c2cnc3sc(NCc4ccc5c(c4)OCO5)nn23)c1 | 68.4% [at 12.3 µM] (active) |
| COc1ccc2c3c([nH]c2c1)[C@H](CO)N(C(=O)Nc1ccc(F)cc1)CC31CN(S(=O)(=O)c2cccc(F)c2)C1 | -38.9% (inactive) |
| Cc1noc(C)c1NC(=O)N(C)C[C@@H]1OCCCC[C@@H](C)Oc2ccc(NC(=O)C3CCCCC3)cc2C(=O)N([C@H](C)CO)C[C@@H]1C | -14% (inactive) |
| N#C[C@H]1[C@H](c2ccc(C#Cc3ccc(F)cc3)cc2)[C@@H](CO)N1C(=O)C1CCCC1 | 10.1% (inactive) |
| O=C(c1ccc(C(F)(F)F)cc1)N1CCC(=O)N([C@H](COCc2ccccc2)Cc2ccccc2)CC1 | -5.07% [at 12.3 µM] (inactive) |
| CCOC(=O)C1CCN(C(=O)COC(=O)C2CCN(S(=O)(=O)c3ccc4c(c3)OCCO4)CC2)CC1 | 29.3% [at 12.3 µM] (inactive) |
| Cc1ccc(C(=O)N/C(=C\c2cccs2)C(=O)NCCc2ccccn2)cc1C | -3.78% [at 12.3 µM] (inactive) |
| COc1ccc(-c2nn(C)c(=O)c3ccccc23)cc1CNC(=O)C1CCCCC1 | 23.3% [at 12.3 µM] (inactive) |
| COC(C(=O)Nc1ccc(S(=O)(=O)Nc2ccc(C)c(C)c2)cc1)c1ccccc1 (stereo not drawn) | -13.7% [at 12.3 µM] (inactive) |
| CC(C)(C)NC(=O)C(CCc1ccccc1)n1c(=O)c(-c2ccccc2)nc2ccccc21 (stereo not drawn) | 20.1% [at 12.3 µM] (inactive) |
| O=C(CN(c1cc(C(F)(F)F)ccc1Cl)S(=O)(=O)c1ccccc1)NCc1cccnc1 | 85.1% [at 12.3 µM] (active) |
| Fc1ccc(-n2c(Cc3ccccc3)nnc2SCc2nc(-c3ccc(Cl)cc3)no2)cc1 | 79.7% [at 12.3 µM] (active) |
| O=C(Nc1ccn(CCCNCc2ccc3[nH]ccc3c2)c(=O)n1)OCc1ccccc1 | 1.22% [at 12.3 µM] (inactive) |
| CCC(CC)c1nnc(NC(=O)C2=COCCO2)s1 | -12% [at 12.3 µM] (inactive) |
| C[C@H](O)C#Cc1cnc2c(c1)C(=O)N([C@@H](C)CO)C[C@H](C)[C@@H](CN(C)C(=O)c1ccncc1)O2 | -14.6% (inactive) |

| Compound | inhibition |
| --- | --- |
| Cc1noc(C)c1S(=O)(=O)N(C)C[C@@H]1OCCCC[C@@H](C)Oc2ccc(NC(=O)c3ccccc3)cc2C(=O)N([C@H](C)CO)C[C@H]1C | -129% (inactive) |
| CN(C(=O)CC(NC(=O)c1ccccc1)(c1ccccc1)c1ccccc1)c1ccccc1 | 68.6% [at 12.3 µM] (active) |
| COc1ccc(C2CC(c3cccs3)Nc3nnnn32)cc1 (stereo not drawn) | 15.5% [at 12.3 µM] (inactive) |
| Cn1c(=O)c2c(nc(NCCc3ccccc3)n2Cc2ccccc2)n(C)c1=O | 86.6% [at 12.3 µM] (active) |
| CN1C(=O)c2cc(NC(=O)c3cccs3)ccc2OC[C@H]2O[C@@H](CC(=O)NCC3CC3)CC[C@@H]21 | 3.56% (inactive) |
| COc1ccc(CN(C)C[C@H]2Oc3c(NC(=O)C4CCCCC4)cccc3C(=O)N([C@@H](C)CO)C[C@@H]2C)cc1 | 7.57% (inactive) |
| CC12C(=O)N(c3ccccc3)C(=O)C1C(c1ccccc1)N1CCCN12 (stereo not drawn) | 6.12% [at 12.3 µM] (inactive) |
| CNC(=O)c1ccsc1NC(=O)c1ccc(S(=O)(=O)N2CCOCC2)cc1 | -27.2% [at 12.3 µM] (inactive) |
| Cc1cc(C)c(CN2CCN(C(=O)Cn3ccc(NC(=O)OCc4ccccc4)nc3=O)CC2)c(C)c1 | 72.2% [at 12.3 µM] (active) |
| CC(C)CN(CC(C)C)CC(O)CN(c1ccccc1)S(=O)(=O)c1ccccc1[N+](=O)[O-] (stereo not drawn) | 65.4% [at 12.3 µM] (active) |
| CCCCC[C@@H]1C=C(C(=O)OCC)[C@H](c2ccccc2)N1S(=O)(=O)c1ccc(C)cc1 | -5.02% [at 12.3 µM] (inactive) |
| C[C@@H]1CCCCO[C@@H](CN(C)C(=O)Nc2ccccc2)[C@@H](C)CN([C@@H](C)CO)C(=O)c2cc(N(C)C)ccc2O1 | -2.93% (inactive) |
| O=C(NC[C@H]1CC[C@@H]2[C@@H](CN2S(=O)(=O)c2ccccc2F)O1)C1CCCCC1 | 5.54% (inactive) |
| C[C@@H]1CN([C@@H](C)CO)C(=O)Cc2cc(NS(=O)(=O)c3ccc(F)cc3)ccc2O[C@@H]1CN(C)S(=O)(=O)c1cccs1 | 2.26% (inactive) |
| O=C(NCC[C@H]1CC[C@@H](NC(=O)C2CC2)[C@H](CO)O1)c1ccc(F)cc1 | 13.4% (inactive) |
| CCCCCCCCN1C(=O)[C@@H](CC(=O)NCc2ccc(C)o2)C[C@@]2(C(=O)OC)C1=C[C@H](C(C)(C)C)O[C@@H]2C | 38% [at 12.3 µM] (inactive) |
| C[C@H](CO)N1C[C@H](C)[C@@H](CN(C)S(=O)(=O)c2cccs2)OCc2ccccc2-c2ccccc2C1=O | 3.13% (inactive) |
| N#C[C@@H]1[C@@H](c2ccc(-c3ccccc3F)cc2)[C@@H](CO)N1C(=O)c1ccccn1 | 16.4% (inactive) |
| Cc1ccc(S(=O)(=O)N2CCC(C(=O)N3CCCCCCC3)CC2)cc1 | -2.71% [at 12.3 µM] (inactive) |
| Cc1noc(C)c1NC(=O)N[C@@H]1C=C[C@H](CC(=O)N2CCCCC2)O[C@H]1CO | 7.13% (inactive) |
| C[C@@H]1CN([C@H](C)CO)C(=O)c2cccc(NS(=O)(=O)c3ccc(Cl)cc3)c2O[C@H]1CN(C)Cc1ccc(C(F)(F)F)cc1 | 9.64% (inactive) |

| Compound | inhibition |
| --- | --- |
| COc1ccccc1NC(=O)CSc1nnc(Cn2nnc(-c3ccccc3)n2)n1-c1ccccc1 | -41.2% [at 12.3 µM] (inactive) |
| C[C@@H]1CCCCO[C@H](CN(C)C(=O)Nc2ccccc2)[C@H](C)CN([C@@H](C)CO)C(=O)c2cc(N(C)C)ccc2O1 | -23.9% (inactive) |
| Cc1ccc(S(=O)(=O)N2C[C@@H]3CCCC[C@@H]3[C@@H](C)[C@H]2c2cn(Cc3ccccc3)c3ccc(F)cc23)cc1 | 77% [at 12.3 µM] (active) |
| CC(C)NC(=O)N(C)C[C@H]1Oc2ncc(C#CC3CCCCC3)cc2C(=O)N([C@H](C)CO)C[C@@H]1C | 5.6% (inactive) |
| COC(=O)[C@]1(Cc2ccccc2)N[C@H](CN(C)S(=O)(=O)c2ccc(F)cc2)[C@@H]2C(=O)N(Cc3ccccc3)C(=O)[C@@H]21 | 31.6% [at 12.3 µM] (inactive) |
| O=C(C[C@@H]1CC[C@H]2NC[C@H](O)COC[C@@H]2O1)NCCN1CCCCC1 | -8.63% (inactive) |
| O=C(O)CC/C(=C\c1cc2c(cc1Br)OCO2)c1nc2ccccc2s1 | -9.93% [at 12.3 µM] (inactive) |
| C[C@@H]1CN([C@H](C)CO)C(=O)c2cc(NC(=O)Nc3ccccc3)ccc2O[C@H]1CN(C)S(=O)(=O)c1ccc(F)cc1 | -5.96% (inactive) |
| COc1cccc(S(=O)(=O)N(C)C[C@@H]2Oc3cc(C#CCN(C)C)ccc3S(=O)(=O)N([C@@H](C)CO)C[C@@H]2C)c1 | -11.4% (inactive) |
| N#Cc1ccccc1-n1c(N)c(C(=O)N2CCCC2)sc1=S | 59.1% [at 12.3 µM] (active) |
| O=C1c2cccnc2C(Nc2ccc(S(=O)(=O)N3CCCCCC3)cc2)N1Cc1ccccc1 (stereo not drawn) | 75.5% [at 12.3 µM] (active) |
| CC(=O)Nc1ccc(NS(=O)(=O)c2ccc3c(c2)NC(=O)CC(=O)N3)cc1 | -3.1% [at 12.3 µM] (inactive) |
| CCOC(=O)c1c(C)[nH]c(C)c1S(=O)(=O)NCCCc1ccco1 | -4.62% [at 12.3 µM] (inactive) |
| CO[C@H]1CN(C)C(=O)c2cc(NC(=O)c3ccccc3)ccc2OC[C@H](C)NC[C@H]1C | -18.7% (inactive) |
| C[C@H](CO)N1C[C@H](C)[C@@H](CN(C)Cc2ccncc2)Oc2ccc(NC(=O)Nc3ccccc3)cc2C1=O | 4.38% (inactive) |
| CSc1ccc(CN2CCC2(C)C(=O)NCc2ccccc2Br)cc1 (stereo not drawn) | 26.2% [at 12.3 µM] (inactive) |
| NC(Cc1ccccc1)c1csc(Nc2cc(Oc3ccccc3)ncn2)n1 (stereo not drawn) | -44.1% [at 12.3 µM] (inactive) |
| CN1CCN(C(=O)C[C@H]2C[C@@H]3c4cc(NC(=O)NC5CCCC5)ccc4O[C@@H]3[C@@H](CO)O2)CC1 | -8.97% (inactive) |
| C[C@@H]1CCCCO[C@@H](CN(C)Cc2ccc3c(c2)OCO3)[C@@H](C)CN([C@@H](C)CO)C(=O)c2cc(NC(=O)C3CCCCC3)ccc2O1 | -19.5% (inactive) |
| Cc1ccccc1S(=O)(=O)N[C@H]1CC[C@H](CCn2cc(-c3ccc(F)cc3)nn2)O[C@H]1CO | 4.55% (inactive) |
| C[C@@H]1CN([C@H](C)CO)C(=O)c2cc(C#CC3CCCC3)cnc2O[C@@H]1CN(C)C(=O)C1CCC1 | -5.58% (inactive) |
